IMPase Li inh = qHTS Assay for Identifying the Cell-Membrane Permeable IMPase Inhibitors: Potentiation with Lithium | 210,000 compounds, 0.35% hits | Potency, µM (top dose mostly 59.4 µM), for the others: top-dose activity, negative = IMPase inhibition, usual class: inhibitors | CHO-M1 cells, IP1 TR-FRET (IP-One), carbachol + lithium;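 further: IP1 builds up when IMPase is blocked and the TR-FRET signal falls; potency means the concentration at half of the fitted maximal effect; plate controls were basal vehicle for no effect and high inhibitor control for full effect; nearly all actives have a fitted effect of over 50% in size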
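Lithium-sensitised IP1 accumulation assay; M1-expressing CHO cells treated 30 min at 37C with compound. Competitive antibody detection by time-resolved FRET followed a 10 min room-temperature lysis step.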
HTT ATP protect = qHTS Multiplex Assay to Identify Dual Action Probes in a Cell Model of Huntington: Cytoprotection (ATP); PC12 HTT-Q103 induced, cytoprotection, ATP luminescence, 40 h; Potency, µM (highest dose often 56.4 µM), for inactives: cytoprotection (ATP increase), usual class: activators; 230,000 compounds, 0.14% hits; further: potency means the concentration at half of the fitted maximal effect; % of control where 0% means no effect; nearly all actives have a fitted effect of over 45% in size
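Stable PC12 Q103-GFP cells in serum-supplemented, phenol red-free DMEM; induction by tebufenozide at 100 nM final; compound dose series; cell viability quantified luminescently from ATP.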
HttQ103 aggreg = qHTS Multiplex Assay to Identify Dual Action Probes in a Cell Model of Huntington: Aggregate Formation (GFP). PC12 HttQ103-GFP aggregates, Acumen cytometry, 40 h. Potency, µM (titrated, usually from 46.1 µM), for the others: at the highest dose activity change, negative = inhibition, usual class: inhibitors. 220,000 compounds, 1.1% hits. AID 1688, 2009; further: potency means the concentration at half of the fitted maximal effect; on the % scale 0 is the no-effect control and ±100 the full control effect; nearly all actives have a fitted effect of over 60% in size
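Aggregates are detected as GFP objects 1–25 µm with signal 6 STDEV over background in lysates of induced PC12 cells. These carry Huntingtin exon 1 with 103 glutamines fused to GFP under an ecdysone promoter; compounds titrated.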
IMPase cell inh = qHTS Assay for Identifying the Cell-Membrane Permeable IMPase Inhibitors; CHO-M1 cells, IP1 accumulation, HTRF TR-FRET ratio; inhibition (IP1 accumulation), % at 46.1 µM; 120,000 tested, under 10 active; AID 901, 2007; active means well fitted curve in the direction sought with a large enough effect in the signal ratio, not every such curve was filed as active; inconclusive means small, poorly fitted or top-dose-only effect, or a change in a side signal; inactive means no such curve, though single readings can be large or run the other way; the % refers to the signal ratio;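 further: cells stimulated with carbachol in lithium chloride buffer; plate controls were DMSO basal wells for no effect and reference inhibitor wells for full effect; higher means more IMPase inhibition seen as more IP1 and lower FRET ratio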
Target sequence (P97697 whole entry, looked up): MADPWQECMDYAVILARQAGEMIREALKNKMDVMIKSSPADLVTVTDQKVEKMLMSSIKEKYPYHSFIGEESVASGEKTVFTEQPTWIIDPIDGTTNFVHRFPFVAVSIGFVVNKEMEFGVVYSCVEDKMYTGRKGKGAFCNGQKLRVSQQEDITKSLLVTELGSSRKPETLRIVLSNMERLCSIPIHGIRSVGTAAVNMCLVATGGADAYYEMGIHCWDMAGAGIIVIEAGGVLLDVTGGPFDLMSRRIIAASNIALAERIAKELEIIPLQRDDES
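The IP-One HTRF competitive assay in carbachol-stimulated CHO-M1 cells quantifies cellular IP1. Compounds spanned up to 46 uM final, and activity is expressed as AC50 from concentration-response fits of the ratio and donor data.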
HPGD inh = qHTS Assay for Inhibitors of HPGD (15-Hydroxyprostaglandin Dehydrogenase) | AID 894, 2007 | purified HPGD, NADH fluorescence kinetic, PGE2 substrate | Potency, µM, without a hit: at the highest dose activity change, negative = inhibition, most hits filed as inhibitors | 15-hydroxyprostaglandin dehydrogenase [NAD(+)] (Homo sapiens), P15428 | 150,000 compounds, 4.3% hits; active means well fitted inhibition curve with a large enough effect, not every such curve was filed as active; inconclusive means small, poorly fitted or top-dose-only effect, or another doubt; inactive means no such curve, though single readings can be large or run the other way; further: potency means the concentration at half of the fitted maximal effect; on the % scale 0 is the no-effect control and ±100 the full control effect
Target sequence (P15428 whole entry, looked up): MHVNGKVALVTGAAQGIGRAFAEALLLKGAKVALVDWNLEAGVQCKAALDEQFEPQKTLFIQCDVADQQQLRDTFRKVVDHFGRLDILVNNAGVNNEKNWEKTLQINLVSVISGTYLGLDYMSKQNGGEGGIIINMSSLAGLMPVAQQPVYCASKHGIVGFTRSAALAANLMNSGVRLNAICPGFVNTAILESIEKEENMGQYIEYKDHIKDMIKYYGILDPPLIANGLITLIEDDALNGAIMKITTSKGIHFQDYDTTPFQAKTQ
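NADH formation kinetics: reaction with 30 uM PGE2 and 1 mM NAD+ (final), 20 nM enzyme, Tris-HCl pH 8 with Tween 20, after 15 min compound preincubation at room temperature. Fluorescence change, last versus first of five reads.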
ALDH1A1 block = qHTS Assay for Inhibitors of Aldehyde Dehydrogenase 1 (ALDH1A1); Potency, µM (top dose mostly 75.3 µM), for the others: at the highest dose activity, negative = inhibition, hits mostly inhibitors; Purified ALDH1A1, NADH fluorescence, propionaldehyde substrate; AID 1030, 2008; 220,000 compounds, 7.3% hits; active means well fitted inhibition curve with a large enough effect, not every such curve was filed as active; inconclusive means small, poorly fitted or top-dose-only effect, or another doubt; inactive means no such curve, though single readings can be large or run the other way;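 further: potency means the concentration at half of the fitted maximal effect; plate controls were no enzyme wells and a reference inhibitor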
Starred values were filed as active, the others as inactive; [ ] = remark or other dose. The list is not random: actives were taken first. Their share in the collection is about 9.4%. Unless noted, the call rests on the fitted dose curve; in most records, active means well fitted curve in the direction sought with a large enough effect; inconclusive means small, poorly fitted or top-dose-only effect, or another doubt; inactive means no such curve, though single readings can be large; an effect the other way counts as inactive or inconclusive.

For CCOC(=O)/C(C#N)=C/c1c(N2CCN(Cc3ccc4c(c3)OCO4)CC2)nc2c(C)cccn2c1=O the results were HTT ATP protect -9%[10 µM], HttQ103 aggreg -18%[9.22 µM] and ALDH1A1 block 0.71µM*.
For Clc1ccccc1OCc1nn2c(-c3ccncc3)nnc2s1 the results were IMPase Li inh 31%[38.3 µM], HTT ATP protect -7%[0.074 µM], HttQ103 aggreg -21%, IMPase cell inh 1, HPGD inh 4µM* and ALDH1A1 block inconclusive.
Cc1cc(C(=O)c2ccccc2)c(NC(=O)CN2CCOCC2)s1 was read as IMPase Li inh 5%, HTT ATP protect 8%[1.9 µM], HttQ103 aggreg -16%, IMPase cell inh 0, HPGD inh 0% and ALDH1A1 block 1%.
`O=C(Nc1ccccc1)N1CCCC2(CCN(C(=O)c3cnccn3)CC2)C1` gave IMPase Li inh 5%, HTT ATP protect -7%, HPGD inh -5% and ALDH1A1 block 9%.
CCOc1cccc2cc(C(=O)NCCC3=CCCCC3)c(=O)oc12 was read as IMPase Li inh 7%, HTT ATP protect 2%, HttQ103 aggreg 5% and ALDH1A1 block 25µM*.
Screening COc1ccc(CC(=O)Nc2ccc(C(=O)Nc3ccccc3C(=O)O)cc2)cc1OC returned IMPase Li inh -17%, HTT ATP protect inconclusive, HttQ103 aggreg -5%, IMPase cell inh -8, HPGD inh -16% and ALDH1A1 block 28µM*.
`COc1cc(O)oc1C=Nc1ccccc1` gave IMPase Li inh -14%[38.3 µM], HTT ATP protect inconclusive, HttQ103 aggreg -2%, IMPase cell inh -5, HPGD inh -26% and ALDH1A1 block 20µM*.
For Cc1ccc(/C=C2/C(=O)c3ccc(C(=O)O)cc3C2=O)o1 the results were IMPase Li inh 7%, HTT ATP protect -14%[10 µM], HttQ103 aggreg 16%[9.22 µM] and ALDH1A1 block 7.1µM*.
`COc1ccc(N2CCN(C(=O)C3CC(O)CN3S(=O)(=O)c3ccc([N+](=O)[O-])cc3)CC2)cc1` (configuration not stated) gave IMPase Li inh 2%, HTT ATP protect -8%[10 µM], HttQ103 aggreg 1%, HPGD inh -2% and ALDH1A1 block 11%.
`CCCn1c(SCC(=O)NCc2ccc(C)cc2)n[nH]c1=O` gave IMPase Li inh 3%, HttQ103 aggreg 18% and ALDH1A1 block 19%.
Screening CO[C@H]1COC(=O)[C@@H](C)COC(=O)[C@@H](Cc2ccccc2)NC(=O)C/C=C\[C@H]1C returned HTT ATP protect 2%[10 µM] and ALDH1A1 block 4%[13.5 µM].
`O=C(Nc1ccon1)c1ccc(Cl)s1` gave IMPase Li inh 2%, HTT ATP protect -11%[10 µM], HttQ103 aggreg -22%, IMPase cell inh 0, HPGD inh 18µM* and ALDH1A1 block 9%.
For COc1ccc(NS(=O)(=O)c2ccc(NS(=O)(=O)c3ccc(C)cc3)cc2)nn1 the results were IMPase Li inh 11%[38.3 µM], HTT ATP protect -15%[10 µM], HttQ103 aggreg -3%, IMPase cell inh 3, HPGD inh -12% and ALDH1A1 block 13µM*.
For N#CCc1nc(CSc2nc3ccccc3s2)cs1 the results were IMPase Li inh 43%[38.3 µM], HTT ATP protect 18%, HttQ103 aggreg 4%, IMPase cell inh 2, HPGD inh 25µM* and ALDH1A1 block inconclusive.
`CCOC(=O)c1ccc(NC(=O)COc2cc3oc(=O)c(CC(C)O)c(C)c3cc2Cl)cc1` (configuration not stated) gave HTT ATP protect 4%[10 µM] and HttQ103 aggreg 7%[9.22 µM].
For COc1cccc(-c2ccc3ncnc(N4CCN(C)CC4)c3c2)c1 the results were IMPase Li inh 4%, HTT ATP protect -108% and ALDH1A1 block 30%.
